{
  "source": "the supplement of paper PMC11001985",
  "note": "Unmarked numbers belong to inactive results.",
  "data": [
    {"compound": "C#CCNC(=O)CCSSCCC(=O)NCCc1ccc(C=O)c(C=O)c1", "experiment": "lysine labeling ratio R10:1 (500 µM / 50 µM probe), SILAC-ABPP in living cells; higher = lower intrinsic lysine reactivity toward the probe, active = 2 or less", "conditions": "HeLa; probe concentrations 500 vs 50 µM", "outline": "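For each lysine, R is the median over forward and reverse replicates of the filtered median MS1 peptide ratio of high probe to low probe. The probe, an alkyne-tagged, disulfide-linked lysine probe, was given at 500 µM or 50 µM to living SILAC light and heavy HeLa cells in PBS at room temperature, with label swaps. Values are capped at 20.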", "values": [
      {"target": "GALNT2 (lysine site: K111) (UniProt Q10471)", "lysine labeling ratio R10:1": 3.04},
      {"target": "FRAS1 (lysine site: K263) (UniProt Q86XX4)", "lysine labeling ratio R10:1": "1.46 (active)"},
      {"target": "GPC1 (lysine site: K236) (UniProt P35052)", "lysine labeling ratio R10:1": 3.17},
      {"target": "NSUN2 (lysine site: K257) (UniProt Q08J23)", "lysine labeling ratio R10:1": "1.71 (active)"},
      {"target": "PSMD2 (lysine site: K551) (UniProt Q13200)", "lysine labeling ratio R10:1": 2.34},
      {"target": "AK2 (lysine site: K28) (UniProt P54819)", "lysine labeling ratio R10:1": 10.2},
      {"target": "HSPA5 (lysine site: K96) (UniProt P11021)", "lysine labeling ratio R10:1": "1.44 (active)"},
      {"target": "UniProt P60866 (lysine site: K59)", "lysine labeling ratio R10:1": 2.02},
      {"target": "DSTN (lysine site: K19) (UniProt P60981)", "lysine labeling ratio R10:1": "1.87 (active)"},
      {"target": "UniProt Q68BL7 (lysine site: K168)", "lysine labeling ratio R10:1": "1.12 (active)"},
      {"target": "UniProt Q8N441 (lysine site: K154)", "sequence (Q8N441 whole entry)": "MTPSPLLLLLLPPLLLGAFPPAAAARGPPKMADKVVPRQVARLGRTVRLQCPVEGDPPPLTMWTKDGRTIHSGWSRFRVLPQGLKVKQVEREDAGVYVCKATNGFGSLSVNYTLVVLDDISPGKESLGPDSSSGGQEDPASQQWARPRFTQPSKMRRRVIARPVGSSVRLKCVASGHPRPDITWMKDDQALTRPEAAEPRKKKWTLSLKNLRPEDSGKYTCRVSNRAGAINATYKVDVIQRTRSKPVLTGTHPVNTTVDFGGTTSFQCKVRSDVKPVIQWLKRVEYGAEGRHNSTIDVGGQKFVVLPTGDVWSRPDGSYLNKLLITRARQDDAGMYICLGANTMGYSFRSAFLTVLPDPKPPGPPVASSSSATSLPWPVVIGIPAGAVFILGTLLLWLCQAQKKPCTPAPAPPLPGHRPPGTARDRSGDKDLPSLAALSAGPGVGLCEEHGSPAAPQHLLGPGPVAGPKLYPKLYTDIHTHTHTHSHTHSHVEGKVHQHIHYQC", "lysine labeling ratio R10:1": "1.13 (active)"},
      {"target": "RDX (lysine site: K363) (UniProt P35241)", "lysine labeling ratio R10:1": "1.44 (active)"},
      {"target": "MET (lysine site: K380) (UniProt P08581)", "lysine labeling ratio R10:1": "1.21 (active)"},
      {"target": "HSP90AB1 (lysine site: K624) (UniProt P08238)", "lysine labeling ratio R10:1": 7.02},
      {"target": "PARK7 (lysine site: K148) (UniProt Q99497)", "lysine labeling ratio R10:1": 3.31},
      {"target": "UniProt P21589 (lysine site: K326)", "lysine labeling ratio R10:1": "1.17 (active)"},
      {"target": "ADGRG2 (lysine site: K592) (UniProt Q8IZP9)", "lysine labeling ratio R10:1": 2.37},
      {"target": "RPS19 (lysine site: K143) (UniProt P39019)", "lysine labeling ratio R10:1": "1.75 (active)"},
      {"target": "MYH9 (lysine site: K1862) (UniProt P35579)", "lysine labeling ratio R10:1": 2.81},
      {"target": "UniProt Q15149 (lysine site: K1150)", "sequence (Q15149 whole entry)": "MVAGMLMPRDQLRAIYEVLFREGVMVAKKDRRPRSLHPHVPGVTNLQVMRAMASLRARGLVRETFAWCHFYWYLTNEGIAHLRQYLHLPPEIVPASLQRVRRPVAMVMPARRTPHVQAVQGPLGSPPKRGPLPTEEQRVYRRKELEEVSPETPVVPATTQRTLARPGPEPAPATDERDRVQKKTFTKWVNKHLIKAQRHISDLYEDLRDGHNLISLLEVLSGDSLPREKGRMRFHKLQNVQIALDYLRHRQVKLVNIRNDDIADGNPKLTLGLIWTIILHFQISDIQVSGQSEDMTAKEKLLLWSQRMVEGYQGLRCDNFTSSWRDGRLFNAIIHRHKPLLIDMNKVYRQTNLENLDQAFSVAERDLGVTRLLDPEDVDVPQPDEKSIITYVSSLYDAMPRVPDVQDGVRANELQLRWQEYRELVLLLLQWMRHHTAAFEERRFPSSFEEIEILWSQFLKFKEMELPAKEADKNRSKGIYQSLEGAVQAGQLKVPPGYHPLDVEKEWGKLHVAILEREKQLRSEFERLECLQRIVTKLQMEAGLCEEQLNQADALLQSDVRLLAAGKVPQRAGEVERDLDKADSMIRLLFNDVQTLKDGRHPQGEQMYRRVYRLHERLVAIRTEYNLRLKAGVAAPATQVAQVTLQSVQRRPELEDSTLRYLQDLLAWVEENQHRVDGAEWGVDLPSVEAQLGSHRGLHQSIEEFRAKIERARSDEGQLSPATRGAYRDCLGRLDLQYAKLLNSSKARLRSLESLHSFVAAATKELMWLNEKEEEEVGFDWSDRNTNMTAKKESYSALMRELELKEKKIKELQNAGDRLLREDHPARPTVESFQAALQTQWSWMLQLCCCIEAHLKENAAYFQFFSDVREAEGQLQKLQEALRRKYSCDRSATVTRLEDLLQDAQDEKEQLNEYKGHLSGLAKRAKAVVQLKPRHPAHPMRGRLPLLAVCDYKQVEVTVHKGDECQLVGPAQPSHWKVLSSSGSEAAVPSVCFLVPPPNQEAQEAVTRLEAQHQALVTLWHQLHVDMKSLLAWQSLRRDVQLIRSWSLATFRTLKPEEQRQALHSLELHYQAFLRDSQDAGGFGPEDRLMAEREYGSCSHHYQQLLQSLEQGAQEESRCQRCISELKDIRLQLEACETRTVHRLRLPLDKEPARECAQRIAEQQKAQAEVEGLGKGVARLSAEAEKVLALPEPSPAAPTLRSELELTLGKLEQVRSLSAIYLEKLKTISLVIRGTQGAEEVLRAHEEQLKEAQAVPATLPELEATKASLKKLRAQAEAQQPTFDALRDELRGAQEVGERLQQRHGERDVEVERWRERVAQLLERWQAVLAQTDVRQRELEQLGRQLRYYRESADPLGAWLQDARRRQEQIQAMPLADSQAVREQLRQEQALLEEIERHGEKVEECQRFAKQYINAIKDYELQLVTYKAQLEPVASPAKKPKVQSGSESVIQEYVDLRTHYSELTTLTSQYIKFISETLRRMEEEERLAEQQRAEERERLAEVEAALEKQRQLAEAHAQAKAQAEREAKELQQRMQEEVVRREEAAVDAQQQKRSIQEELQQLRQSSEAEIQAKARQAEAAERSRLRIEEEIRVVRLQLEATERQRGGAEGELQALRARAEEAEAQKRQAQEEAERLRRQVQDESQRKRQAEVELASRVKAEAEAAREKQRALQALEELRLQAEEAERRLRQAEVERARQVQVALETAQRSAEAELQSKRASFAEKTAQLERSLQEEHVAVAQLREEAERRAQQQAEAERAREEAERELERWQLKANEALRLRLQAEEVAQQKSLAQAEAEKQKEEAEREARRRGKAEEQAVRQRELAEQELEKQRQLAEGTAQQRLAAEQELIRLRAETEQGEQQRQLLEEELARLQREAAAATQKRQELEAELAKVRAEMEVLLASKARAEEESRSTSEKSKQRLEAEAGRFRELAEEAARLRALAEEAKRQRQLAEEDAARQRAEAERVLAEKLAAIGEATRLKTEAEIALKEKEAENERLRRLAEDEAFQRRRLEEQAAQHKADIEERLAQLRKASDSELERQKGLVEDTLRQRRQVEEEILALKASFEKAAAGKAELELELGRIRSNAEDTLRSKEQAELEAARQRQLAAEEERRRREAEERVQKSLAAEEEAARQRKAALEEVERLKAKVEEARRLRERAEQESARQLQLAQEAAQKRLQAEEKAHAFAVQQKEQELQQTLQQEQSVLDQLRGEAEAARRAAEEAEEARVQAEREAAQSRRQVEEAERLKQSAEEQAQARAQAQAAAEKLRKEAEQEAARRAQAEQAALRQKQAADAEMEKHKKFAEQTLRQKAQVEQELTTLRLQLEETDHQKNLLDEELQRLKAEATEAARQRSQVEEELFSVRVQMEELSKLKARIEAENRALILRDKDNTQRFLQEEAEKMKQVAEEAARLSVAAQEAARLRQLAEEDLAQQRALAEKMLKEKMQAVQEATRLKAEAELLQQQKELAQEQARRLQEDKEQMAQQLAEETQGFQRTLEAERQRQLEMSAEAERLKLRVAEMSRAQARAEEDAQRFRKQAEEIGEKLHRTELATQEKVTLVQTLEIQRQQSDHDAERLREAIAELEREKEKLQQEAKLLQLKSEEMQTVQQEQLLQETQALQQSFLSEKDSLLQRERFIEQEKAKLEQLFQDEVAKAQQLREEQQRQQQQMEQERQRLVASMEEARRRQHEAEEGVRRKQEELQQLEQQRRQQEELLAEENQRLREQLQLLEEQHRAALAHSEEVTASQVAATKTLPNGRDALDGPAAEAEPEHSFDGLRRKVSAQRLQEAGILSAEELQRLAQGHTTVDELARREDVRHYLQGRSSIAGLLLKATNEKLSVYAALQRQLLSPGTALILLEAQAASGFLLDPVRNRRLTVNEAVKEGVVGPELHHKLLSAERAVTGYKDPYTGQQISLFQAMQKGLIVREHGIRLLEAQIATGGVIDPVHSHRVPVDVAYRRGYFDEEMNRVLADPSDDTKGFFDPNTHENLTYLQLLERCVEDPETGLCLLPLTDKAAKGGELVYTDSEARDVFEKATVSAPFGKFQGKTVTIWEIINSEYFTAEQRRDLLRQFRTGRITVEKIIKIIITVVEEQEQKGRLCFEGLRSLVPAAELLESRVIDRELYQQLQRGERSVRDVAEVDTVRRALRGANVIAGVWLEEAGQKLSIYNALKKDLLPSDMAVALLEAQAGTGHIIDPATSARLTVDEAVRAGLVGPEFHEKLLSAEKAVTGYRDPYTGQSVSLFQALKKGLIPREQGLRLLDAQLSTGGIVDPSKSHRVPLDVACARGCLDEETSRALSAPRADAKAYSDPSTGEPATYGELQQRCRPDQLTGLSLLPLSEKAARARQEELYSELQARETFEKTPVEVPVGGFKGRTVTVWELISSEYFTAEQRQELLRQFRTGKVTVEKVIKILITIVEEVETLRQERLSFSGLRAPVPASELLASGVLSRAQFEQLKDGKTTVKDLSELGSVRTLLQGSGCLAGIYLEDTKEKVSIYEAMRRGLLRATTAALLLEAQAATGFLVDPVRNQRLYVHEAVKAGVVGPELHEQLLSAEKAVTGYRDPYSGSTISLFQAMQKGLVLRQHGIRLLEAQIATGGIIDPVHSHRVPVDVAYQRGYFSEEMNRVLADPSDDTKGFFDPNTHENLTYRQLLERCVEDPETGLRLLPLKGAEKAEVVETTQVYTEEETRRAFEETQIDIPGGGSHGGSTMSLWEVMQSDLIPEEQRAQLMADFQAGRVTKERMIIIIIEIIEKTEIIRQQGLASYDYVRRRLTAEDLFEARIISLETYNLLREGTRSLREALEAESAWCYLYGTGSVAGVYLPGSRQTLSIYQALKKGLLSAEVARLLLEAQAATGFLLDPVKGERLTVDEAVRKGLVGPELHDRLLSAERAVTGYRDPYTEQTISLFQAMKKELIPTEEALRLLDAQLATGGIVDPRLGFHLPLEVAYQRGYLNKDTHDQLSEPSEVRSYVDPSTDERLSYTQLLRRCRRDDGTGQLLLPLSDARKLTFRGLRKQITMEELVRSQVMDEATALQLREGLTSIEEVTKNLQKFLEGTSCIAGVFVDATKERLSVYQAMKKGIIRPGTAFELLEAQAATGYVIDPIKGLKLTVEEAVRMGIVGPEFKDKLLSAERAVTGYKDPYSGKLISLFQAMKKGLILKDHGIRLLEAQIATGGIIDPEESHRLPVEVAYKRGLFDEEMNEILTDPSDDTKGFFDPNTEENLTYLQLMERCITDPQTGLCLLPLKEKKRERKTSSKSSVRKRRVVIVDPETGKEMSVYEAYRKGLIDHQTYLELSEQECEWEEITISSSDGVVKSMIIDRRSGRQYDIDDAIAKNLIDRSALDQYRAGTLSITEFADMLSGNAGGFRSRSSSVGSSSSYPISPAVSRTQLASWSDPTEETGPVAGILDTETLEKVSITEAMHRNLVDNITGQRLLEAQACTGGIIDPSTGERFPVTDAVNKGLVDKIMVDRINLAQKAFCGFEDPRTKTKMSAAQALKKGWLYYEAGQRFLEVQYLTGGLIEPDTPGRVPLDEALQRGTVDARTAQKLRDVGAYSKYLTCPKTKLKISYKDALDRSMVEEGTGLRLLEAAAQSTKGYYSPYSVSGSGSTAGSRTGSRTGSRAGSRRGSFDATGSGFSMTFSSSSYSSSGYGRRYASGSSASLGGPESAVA", "lysine labeling ratio R10:1": 3.29},
      {"target": "EEA1 (lysine site: K583) (UniProt Q15075)", "lysine labeling ratio R10:1": 3.77},
      {"target": "CCT8 (lysine site: K20) (UniProt P50990)", "lysine labeling ratio R10:1": 2.11},
      {"target": "BST2 (lysine site: K126) (UniProt Q10589)", "lysine labeling ratio R10:1": 4.11},
      {"target": "CACNA2D1 (lysine site: K842) (UniProt P54289)", "lysine labeling ratio R10:1": 4.24},
      {"target": "SPTAN1 (lysine site: K39) (UniProt Q13813)", "lysine labeling ratio R10:1": 2.65},
      {"target": "APOB (lysine site: K1642) (UniProt P04114)", "lysine labeling ratio R10:1": 2.17},
      {"target": "PA2G4 (lysine site: K288) (UniProt Q9UQ80)", "lysine labeling ratio R10:1": "0.997 (active)"},
      {"target": "UniProt Q15149 (lysine site: K2318)", "lysine labeling ratio R10:1": 4.26},
      {"target": "IL6ST (lysine site: K335) (UniProt P40189)", "lysine labeling ratio R10:1": "0.692 (active)"},
      {"target": "UniProt Q13275 (lysine site: K239)", "lysine labeling ratio R10:1": "1.5 (active)"},
      {"target": "PLXND1 (lysine site: K310) (UniProt Q9Y4D7)", "lysine labeling ratio R10:1": 3.11},
      {"target": "PRDX2 (lysine site: K92) (UniProt P32119)", "lysine labeling ratio R10:1": 6.57},
      {"target": "UniProt Q15149 (lysine site: K3027)", "lysine labeling ratio R10:1": 2.74},
      {"target": "F2 (lysine site: K599) (UniProt P00734)", "lysine labeling ratio R10:1": 6.29},
      {"target": "ATP6V0D1 (lysine site: K77) (UniProt P61421)", "lysine labeling ratio R10:1": "1.33 (active)"},
      {"target": "ALCAM (lysine site: K75) (UniProt Q13740)", "lysine labeling ratio R10:1": 9.89},
      {"target": "PAICS (lysine site: K286) (UniProt P22234)", "lysine labeling ratio R10:1": "1.42 (active)"},
      {"target": "EEF2 (lysine site: K598) (UniProt P13639)", "lysine labeling ratio R10:1": "1.36 (active)"},
      {"target": "COL5A1 (lysine site: K1708) (UniProt P20908)", "lysine labeling ratio R10:1": "1.7 (active)"},
      {"target": "EDIL3 (lysine site: K444) (UniProt O43854)", "lysine labeling ratio R10:1": 3.53}
    ]}
  ]
}
